# Results: PubChem BioAssay
# Calls of active or inactive are those of the source. Unless noted, no stated cut-off is given here; in the data, active means inhibition above about 80%; inactive means the rest.
# Assays:
# [1] = viability rescue of complex I mutant cybrids, primary screen, cell-based, galactose medium, ATP luminescence (AID 1645843;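 active means z-score of at least 1.8 in each of two replicates, scored against plate mean and spread of sample wells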;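 further: positive z means more ATP and so rescue of galactose-driven cybrid death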); details: complex I mutant cybrid cells, 72 h, stronger effect = higher value
# [2] = LFS_MB_P medulloblastoma growth inhibition, cell-based, chromothripsis tumors, cisplatin or BGB combos (AID 1671449); details: LFS_MB_P medulloblastoma cells;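 further: cells exposed for 96 hours; 0% = vehicle DMSO and 100% = killing by high DMSO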
# [3] = HDN33 neuroblastoma growth inhibition, cell-based, chromothripsis tumors, cisplatin or BGB combos (AID 1671450); details: HDN33 neuroblastoma cells, stronger effect = higher value;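 further: cells exposed to compound for four days; 0% = vehicle DMSO and 100% = cell killing by high DMSO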
# [4] = ICB984 medulloblastoma cell growth inhibition, synergistic combos for chromothripsis tumors, cisplatin or BGB combos (AID 1671451; call rule not given here;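 further: cells exposed for 96 hours before readout; 0% = vehicle DMSO and 100% = killing by high DMSO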); details: ICB984 medulloblastoma cells, drug combinations, stronger effect = higher value
# [5] = LFS_MB_1R medulloblastoma cell growth inhibition, synergistic combos for chromothripsis tumors, cisplatin or BGB combos (AID 1671452); details: LFS_MB_1R medulloblastoma cells, stronger effect = higher value;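 further: cells exposed for 96 hours before readout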
# [6] = HTB85 osteosarcoma cell growth inhibition, synergistic combos for chromothripsis tumors, BGB or cisplatin IC20 combos (AID 1671453); details: HTB85 osteosarcoma cells, drug combinations, stronger effect = higher value;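 further: cells exposed for 96 hours before readout; 0% = vehicle DMSO and 100% = high DMSO killing control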
# [7] = CRL2098 osteosarcoma cell growth inhibition, synergistic combos for chromothripsis tumors, BGB or cisplatin IC20 combos (AID 1671454); details: CRL2098 osteosarcoma cells, drug combinations, stronger effect = higher value;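 further: cells exposed for 96 h before readout; 0% = vehicle DMSO and 100% = killing by high DMSO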
# [8] = HD-MB03 medulloblastoma cell growth inhibition, synergistic combos for chromothripsis tumors, BGB or cisplatin IC20 combos (AID 1671455; in the data active means inhibition above about 83%;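 further: 0% = vehicle DMSO and 100% = high DMSO as cytotoxic control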); details: HD-MB03 medulloblastoma cells, stronger effect = higher value
# [9] = UWB1.289 ovarian carcinoma cell growth inhibition, synergistic combos for chromothripsis tumors, BGB or cisplatin combos (AID 1671456); details: UWB1.289 ovarian carcinoma cells, stronger effect = higher value;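 further: cells exposed to compound for four days; 0% = vehicle DMSO and 100% = killing by high DMSO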
# [10] = LFS_MB_2R medulloblastoma cell growth inhibition, synergistic combos for chromothripsis tumors, cisplatin combos (AID 1671457); details: LFS_MB_2R medulloblastoma cells, stronger effect = higher value;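 further: cells exposed to compound for four days before readout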
# [11] = MDA-MB-436 breast carcinoma cell growth inhibition, synergistic combos for chromothripsis tumors, BGB or cisplatin combos (AID 1671458; call rule not given here;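 further: cells exposed for 96 hours; 0% = vehicle DMSO and 100% = killing by high DMSO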); details: MDA-MB-436 breast carcinoma growth inhibition, drug combinations, stronger effect = higher value
# [12] = UWB1.289_BRCA1 ovarian cancer growth, cell-based, BGB or cisplatin combinations (AID 1671459); details: UWB1.289 BRCA1 ovarian carcinoma, drug combinations, stronger effect = higher value
# [13] = human astrocyte viability loss, single and combined drugs, cytotoxicity control for chromothriptic childhood tumor combination screen, cell-based, BGB or cisplatin IC20 combos (AID 1671460); details: Human astrocytes, drug combinations, stronger effect = higher value;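 further: cells exposed to compounds for 96 hours before viability readout; 0% = vehicle and 100% = killing control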
# [14] = growth inhibition of BT084 medulloblastoma cells, cell-based, ICGC_MB145, cisplatin and BGB IC40 combos (AID 1671461); details: drug combinations, stronger effect = higher value;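 further: cells exposed to drugs for 96 hours; 0% = vehicle DMSO and 100% = high DMSO full killing control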
# [15] = growth inhibition of RCMB18 medulloblastoma cells, cell-based, cisplatin and BGB IC40 combos (AID 1671462); details: stronger effect = higher value;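 further: cells exposed to compound for four days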
# [16] = growth inhibition of CRL1545 osteosarcoma cells, cell-based, cisplatin and BGB IC20 combos (AID 1671464); details: stronger effect = higher value;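 further: cells exposed to compound for 96 hours before readout; 0% = vehicle DMSO and 100% = high DMSO killing control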
# [17] = measured here: combination with BGB IC40, at 0.05 µM
# [18] = measured here: with BGB IC20 combination, at 0.5 µM
# [19] = measured here: with cisplatin IC20 combination, at 0.5 µM
# [20] = measured here: combination with cisplatin, at 0.5 µM
# [21] = measured here: combination with cisplatin, at 5 µM
compound,measurement,setting,value
O=C(CC1CCCCCC1)N1CCC(Cn2cc(C3CC3)nn2)CC1,z-score,[1],-0.55 (inactive)
CCCCC(CO)NC(C)CCc1ccc(O)cc1 (stereo not given),z-score,[1],-0.565 (inactive)
COc1nccnc1-c1ccc2c(c1)OCO2,z-score,[1],0.365 (inactive)
CCn1ncc2[nH]c(-c3ccc(-c4ccccn4)cc3)nc21,z-score,[1],-1.15 (inactive)
Cc1nsc(NC(=O)N2CCCCC2c2ccc(F)cc2)n1 (stereo not given),z-score,[1],-0.445 (inactive)
CCc1ncc(-c2cc(C(=O)N3CCC(C)(C)C3)c3ccc(F)cc3n2)cn1,z-score,[1],-0.56 (inactive)
CC(C)CCC(=O)N(C)CCCC1CCCC1,z-score,[1],-0.145 (inactive)
CN(C)Cc1cn(C2CCN(C(=O)C3CCCCCC3)CC2)nn1,z-score,[1],-0.49 (inactive)
COc1ccc2c(c1)C=C(CNc1cccnc1)CO2,z-score,[1],0.615 (inactive)
O=C1CN(c2ncnc3sccc23)CCN1Cc1ccc(F)cc1,z-score,[1],0.19 (inactive)
CCCn1cc(-c2ccnc(NCc3cn4cccc(C)c4n3)n2)c(C)n1,z-score,[1],-1.07 (inactive)
COc1cccc(CN2CCN(C(=O)c3cc4cc(OC)ccc4[nH]3)CC2=O)c1,z-score,[1],-0.41 (inactive)
C=C1CCC(O)CC1=CC=C1CCCC2(C)C1CCC2C(C)C=CC(C)C(C)C (stereo not given),inhibition,"[2]; at 0.5 µM, stronger effect = higher value",-12.3% (inactive)
same,inhibition,"[2]; measured here: combination with BGB IC20, at 0.005 µM",-24.6%
same,inhibition,"[2]; measured here: combination with BGB IC40, at 0.005 µM",-11.2%
same,inhibition,[2]; [17],-19.6%
same,inhibition,"[2]; measured here: combination with cisplatin, at 0.5 µM, stronger effect = higher value",-17.3%
same,inhibition,"[2]; measured here: combination with cisplatin, at 5 µM, stronger effect = higher value",-80.9%
same,inhibition,"[3]; BGB combo, at 5 µM",-2.75%
same,inhibition,[3]; at 0.5 µM,5.6% (inactive)
same,inhibition,"[3]; cisplatin combo, at 5 µM",6.61%
same,inhibition,[3]; [18],7.28%
same,inhibition,[3]; [19],3.61%
same,inhibition,"[3]; single agent, at 5 µM",5.11%
same,inhibition,"[4]; BGB IC20 combo, at 0.005 µM",-16.8%
same,inhibition,"[4]; BGB IC40 combo, at 0.005 µM",-28.1%
same,inhibition,"[4]; BGB IC40 combo, at 0.05 µM",22.2%
same,inhibition,[4]; at 0.5 µM,-8.49% (inactive)
same,inhibition,"[4]; cisplatin combo, at 0.05 µM",22.2%
same,inhibition,"[4]; cisplatin combo, at 0.5 µM",-55.6%
same,inhibition,"[4]; cisplatin combo, at 5 µM",-22.2%
same,inhibition,"[4]; measured here: 5 uM single agent, at 5 µM",-22.8%
same,inhibition,[5]; at 0.5 µM,14.3% (inactive)
same,inhibition,[5]; [17],15.9%
same,inhibition,[5]; [20],28.4%
same,inhibition,[5]; [21],4%
same,inhibition,[6]; at 0.5 µM,-12.4% (inactive)
same,inhibition,"[6]; measured here: with BGB IC20, at 0.5 µM",-26.3%
same,inhibition,"[6]; measured here: with BGB IC20, at 5 µM",9.36%
same,inhibition,"[6]; measured here: with cisplatin IC20, at 0.5 µM",-19%
same,inhibition,"[6]; measured here: with cisplatin IC20, at 5 µM",1.54%
same,inhibition,"[6]; single agent, at 5 µM",12%
same,inhibition,[7]; at 0.5 µM,-3.6% (inactive)
same,inhibition,"[7]; measured here: combination with BGB at IC20, at 0.5 µM",-1.76%
same,inhibition,"[7]; measured here: combination with cisplatin at IC20, at 0.5 µM",19.2%
same,inhibition,[8]; at 0.5 µM,-7.66% (inactive)
same,inhibition,"[8]; measured here: combo with BGB at IC20, at 0.5 µM",-6.27%
same,inhibition,"[8]; measured here: combo with cisplatin at IC20, at 0.5 µM",-11.7%
same,inhibition,[9]; at 0.5 µM,-2.68% (inactive)
same,inhibition,"[9]; measured here: inhibition with BGB combination, at 0.05 µM",-16.7%
same,inhibition,"[9]; measured here: inhibition with cisplatin combination, at 0.05 µM",-7.51%
same,inhibition,[10]; at 0.5 µM,-22.6% (inactive)
same,inhibition,[10]; [20],-24.1%
same,inhibition,[10]; [21],-14.6%
same,inhibition,[11]; at 0.5 µM,-12.5% (inactive)
same,inhibition,"[11]; measured here: BGB combination, at 0.5 µM",-17.5%
same,inhibition,"[11]; measured here: BGB combination, at 5 µM",-14.8%
same,inhibition,"[11]; measured here: cisplatin combination, at 0.5 µM",-15.7%
same,inhibition,"[11]; measured here: cisplatin combination, at 5 µM",-13.9%
same,inhibition,"[12]; BGB combination, concentration series, at 5 µM",18.4%
same,inhibition,[12]; at 0.5 µM,-4.82% (inactive)
same,inhibition,"[12]; cisplatin combination, concentration series, at 5 µM",27.5%
same,inhibition,[13]; at 0.5 µM,2.39% (inactive)
same,inhibition,"[13]; measured here: combo with BGB IC20, at 0.5 µM",0.485%
same,inhibition,"[13]; measured here: combo with cisplatin IC20, at 0.5 µM",-12%
same,inhibition,[14]; at 0.5 µM,-17.5% (inactive)
same,inhibition,"[14]; cisplatin combination, at 0.5 µM",-35.1%
same,inhibition,"[14]; cisplatin combination, at 5 µM",-77.9%
same,inhibition,"[14]; measured here: BGB IC40 combination 0.05 uM, at 0.05 µM",22.6%
same,inhibition,"[14]; single agent, at 5 µM",-13.5%
same,inhibition,[15]; at 0.5 µM,-6.63% (inactive)
same,inhibition,"[15]; cisplatin combo, at 5 µM",-19.4%
same,inhibition,"[15]; measured here: BGB IC40 combination, at 0.05 µM",-24%
same,inhibition,[15]; [20],-21.7%
same,inhibition,"[15]; single agent, at 5 µM",-13.3%
same,inhibition,[16]; at 0.5 µM,-21.7% (inactive)
same,inhibition,[16]; [18],16.4%
same,inhibition,[16]; [19],-40.8%
same,inhibition,"[16]; single agent, at 0.05 µM",37.2%
same,inhibition,"[16]; single agent, at 5 µM",10.9%
